Laboratory results reported in PubChem BioAssay AID504832 (National Center for Advancing Translational Sciences (NCATS), 2011).
About 18,000 (5.8%) of roughly 310,000 compounds were called active. A call without a number means that no potency is given here. Not shown: some 22% with an inconclusive outcome. This is one part of a sample in which actives are shown more often than they occur. Calls come from the whole dose curve; as a rule, active = well fitted inhibition curve with a large enough effect; inconclusive = small, poorly fitted or top-dose-only effect, or another doubt; inactive = no such curve, though single readings can be large or run the other way.

test: Primary qHTS for delayed death inhibitors of the malarial parasite plastid, 48 hour incubation; conditions: P. falciparum luciferase growth in erythrocytes; series mostly up to 28.7 µM
How it was run: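 Firefly luciferase activity from engineered P. falciparum reports growth; inhibitors lower the luminescent signal. Cultures contained 2% hematocrit erythrocytes at 0.1% final parasitemia.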
Potency is the fitted concentration of half-maximal effect.

Structure (SMILES)	Potency
O=C(NCCO)C(=O)NCC(c1ccc2c(c1)OCO2)N1CCN(c2ccc(F)cc2)CC1 (stereo not given)	inactive
CSCC[C@H](NC(=O)N1CCn2c1nc1ccccc12)C(=O)NCc1ccc2c(c1)OCO2	inactive
COc1ccc(-c2nn(-c3ccccc3)cc2CN2CCCO2)c(F)c1	inactive
O=S(=O)(Nc1ccccc1)c1ccc(NS(=O)(=O)c2cccs2)cc1	inactive
CC(=O)N1CCc2c(sc(NC(=O)CCS(=O)(=O)c3ccc(C)cc3)c2C(N)=O)C1	inactive
Cn1c2ccccc2c2c(C(=O)N3CCN(c4ccc(F)cc4)CC3)cn(C3CCCC3)c(=O)c21	10.4 µM (active)
O=C(O)c1ccc(NC(=O)c2cn(-c3ccccc3)nc2-c2ccc(Cl)cc2)cc1	inactive
CSc1nc2ccccc2c(=O)n1Cc1ccc(F)cc1	inactive
Cc1cc(OCC(=O)Nc2c(C)n(C)n(-c3ccccc3)c2=O)ccc1[N+](=O)[O-]	inactive
COc1ccccc1N1CC(C(=O)Nc2nnc(SCC(=O)NCC3CCCO3)s2)CC1=O (stereo not given)	inactive
COc1ccc2c(c1)SC(C)CC2=O (stereo not given)	inactive
CCc1cc(C(N)=O)c(NC(=O)c2ccc(OC)cc2)s1	inactive
COc1cc(/C=N/NC(=O)c2ccc(N3CCCC3=O)cc2)ccc1O	inactive
C=CC[n+]1c(-c2ccc(C)cc2)csc1NNC(=O)Nc1ccccc1	11.7 µM (active)
O=C(NCc1ccco1)c1nc(-c2ccccc2)n(-c2ccccc2)n1	inactive
CCN(CC)C(=O)c1sc2nc(-c3ccccc3)ccc2c1N	inactive
COc1ccc(C(C)NC(=S)NC2CCCCC2)cc1OC (stereo not given)	2.08 µM (active)
O=C(CCS(=O)(=O)c1ccc2c(c1)NC(=O)CS2)NCc1ccccc1Cl	inactive
CCC(C)N1CC(=O)N2Cc3[nH]c4ccccc4c3C[C@H]2C1=O (stereo not given in full)	inactive
O=c1ccc(-c2ccc(S(=O)(=O)Nc3ccccc3)o2)n[nH]1	inactive
CCc1c(C)nc(SCC(=O)NC2CCCC2)[nH]c1=O	inactive
Cc1cc(C)c(-c2csc(NC(=O)CCCc3nc4ccccc4c(=O)[nH]3)n2)c(C)c1	0.131 µM (active)
C/C=C/C(=O)OCc1csc(CC(=O)Nc2ccccc2C)n1	inactive
Cc1ccc(S(=O)(=O)N2CC(C)N(S(C)(=O)=O)C2)cc1 (stereo not given)	inactive
CCN(C(=O)COC(=O)c1cc(S(=O)(=O)N2CCc3ccccc32)ccc1OC)C1CCS(=O)(=O)C1 (stereo not given)	inactive
O=C(NCCCc1ccccc1)C(=O)c1c[nH]c2ccccc12	inactive
Cc1ccc2c(c1)N(CC(=O)N1CCCC(C)C1)C(=O)CO2 (stereo not given)	inactive

Structure (SMILES)	Potency
c1ccc2c(CSCc3nc4ccccc4[nH]3)cccc2c1	inactive
O=C(OCC(=O)N1CCc2ccccc21)c1ccc([N+](=O)[O-])cc1	inactive
COC(=O)c1c(NC(=O)C(=O)N2CCCCC2)sc2c1CC(C)(C)OC2	inactive
COc1ccc(NC(=O)CSc2nc3ccccc3c(=O)n2C)cc1	9.28 µM (active)
COc1ccc(Cl)cc1NC(=O)CCN1CCOCC1	inactive
CC(C)C[C@H](CO)Nc1nc(N(C)c2cccc(Cl)c2)c2ncn(C(C)C)c2n1	13.1 µM (active)
CC1CCCCN1CCCNC(=O)Cn1ncc2c([nH]c3ccccc32)c1=O (stereo not given)	inactive
Cn1c(=O)c2c(ncn2CC(=O)N2CCN(c3ccccc3)CC2)n(C)c1=O	inactive
Clc1ccc(CN2CCCCCC2)cc1Cl	inactive
COc1ccc(CCNS(=O)(=O)c2cn(C)nc2C)cc1	inactive
COc1ccccc1-c1cnn2c(N3CCOCC3)cc(C)nc12	inactive
CC(C)CCNC(=O)c1ccc2c(Cl)c3c(nc2c1)CCC3	inactive
COc1cc2ccccc2cc1C(=O)Nc1ccccc1C	inactive
Cc1cc(C)c2nc(N3CCC(C(=O)NCCN4CCOCC4)CC3)sc2c1	inactive
O=C(C[n+]1cc(Br)cc2ccccc21)c1ccc(F)cc1	11.7 µM (active)
COc1cccc(C(C(=O)NC2CCCC2)N(C(=O)c2ccco2)c2cccc(C(C)=O)c2)c1OC (stereo not given)	1.85 µM (active)
CC1(C)c2[nH]c3ccccc3c2C[C@H]2C(=O)N(N)CC(=O)N21	inactive
CSCCC(NC(=O)c1ccccc1)C(=O)N1CCN(Cc2ccc(Cl)cc2)CC1 (stereo not given)	2.94 µM (active)
Cc1ccc(S(=O)(=O)CCC(=O)Nc2nnc(CC(C)C)s2)cc1	inactive
COc1cccc(NC(=O)N2CCCC2C(=O)NC2CCCCC2)c1 (stereo not given)	inactive
CCn1cc(C(=O)NCCC(=O)NCCO)c(=O)c2cc3c(cc21)OCO3	inactive
Cc1ccc(NS(=O)(=O)c2ccc(N/N=C/c3ccccc3OCC(=O)O)c([N+](=O)[O-])c2)c(C)c1	11.7 µM (active)
Cc1ccc(C(=O)NC(=S)Nc2ccc(N3CCOCC3)cc2)cc1	inactive
COc1ccc(C(=O)N2CCCC(C(=O)c3ccccc3OC)C2)cc1OC (stereo not given)	inactive
CC(NC(=O)c1cccc(S(=O)(=O)N2CCc3ccccc3C2)c1)c1ccco1 (stereo not given)	inactive
Cc1ccc2c(c1)C1CN(C)CCC1N2C(=S)Nc1ccc(Cl)cc1Cl (stereo not given)	inactive
COc1ccc2c(c1)c(C(=O)N/N=C/c1cccs1)c(C)n2C	inactive

Structure (SMILES)	Potency
CC(=O)N1CC(=O)N(CC(=O)Nc2ccc(Br)cc2)C1=S	inactive
COc1ccccc1CN1CCN(C(=O)Cc2ccccc2)CC1	inactive
Cc1ccc(Cn2nnc3c(=O)n(CC(=O)N4CCCCC4)cnc32)cc1	inactive
Cc1[nH]c2c(C(=O)N3CCCC(CCC(=O)NCc4ccccc4F)C3)cccc2c1C (stereo not given)	11.7 µM (active)
O=C(Nc1cc(S(=O)(=O)N2CCOCC2)ccc1OCC(F)(F)F)c1ccc(N2CCCC2=O)cc1	inactive
Cc1cc(C)c2nc(SCCC#N)nc(C)c2c1	inactive
Cc1[nH]c2ccccc2c1CCN(Cc1cccs1)C(=S)NC(C)(C)C	inactive
CCOc1ccc(CN2CCNC(=O)C2CC(=O)NCCCC2CCCC2)cc1 (stereo not given)	inactive
O=C(NCCc1nnc2ccc(SCC(=O)N3CCOCC3)nn12)c1ccccc1	inactive
COCCNC(=O)C(c1ccc(C)o1)N(Cc1cccs1)C(=O)c1snc(C(N)=O)c1N (stereo not given)	inactive
COc1ccc(NC(=O)C2CCN(S(=O)(=O)c3ccc4[nH]c(=O)oc4c3)CC2)c(OC)c1	inactive
COCCNc1nnc(SCC(=O)NNC(=O)c2ccco2)s1	inactive
Cc1ccc2nc3c(cc(C(=O)NCCc4ccccc4)c(=N)n3CC3CCCO3)c(=O)n2c1 (stereo not given)	2.08 µM (active)
CCn1c(SCC(=O)NNC(=O)c2ccc(OC)cc2)nnc1C(C)C	inactive
COc1ccc(C(=O)Cc2cnn(-c3ccccc3)c2)c(O)c1	inactive
COc1ccc(CSc2nc(N3CCOCC3)c3c(c2C#N)CC(C)(C)OC3)cc1	11.7 µM (active)
CC1Cc2ccccc2N1C(=O)c1cc2sccc2n1Cc1ccccc1 (stereo not given)	11.7 µM (active)
CN(CCOc1ccc(Br)cc1)CC(=O)Nc1cccc(S(=O)(=O)NC2=NCCC2)c1	inactive
COc1ccc(OC)c(-c2csc(NC(=O)COC(=O)C3CC3)n2)c1	inactive
CCCOc1ccc(C(=O)C(CCC(CNCC)C(=O)c2ccc(OCCC)cc2)CNCC)cc1 (stereo not given)	1.85 µM (active)
CCC(C)(C)c1ccc(OCC(=O)N(C)C)c(C(C)(C)CC)c1	11.7 µM (active)
O=C(NCc1ccc2c(c1)OCO2)C(=O)NCC1OCCN1S(=O)(=O)c1ccc(F)cc1 (stereo not given)	inactive
COc1cccc2[nH]c(C(=O)NCCc3ccccc3)cc12	inactive
CN(C)c1nccc(NCc2ccccc2)c1C#N	inactive
COc1ccc(-n2cc(CNC3CCOCC3)c(-c3cccc(F)c3)n2)cc1	11.7 µM (active)
CCOc1cc(N2CCOCC2)c(OCC)cc1NC(=O)C1=NN(c2cccc(C)c2)C(=O)CC1	inactive
COc1ccc(C(=O)C2CCCN(Cc3cccn3-c3ccccn3)C2)c(C)c1 (stereo not given)	6.57 µM (active)

Structure (SMILES)	Potency
COc1ccc(CN2CCNC(=O)C2CC(=O)NCc2cn[nH]c2-c2ccccc2)c(F)c1 (stereo not given)	inactive
Cc1cc(C)n2nc(C(=O)Nc3cccc(S(=O)(=O)N4CCOCC4)c3)nc2n1	inactive
O=C(CSc1nnnn1-c1ccc(O)cc1)c1ccc(F)cc1	inactive
O=C(Cn1cnc2ccccc21)Nc1ccccc1-c1ccccc1	inactive
CN(C)C(=O)N=NC(=O)N(C)C	inactive
COc1cc(NC(=O)c2cccnc2SC)cc(OC)c1	inactive
O=C(COC(=O)/C=C/c1ccc(OC(F)F)cc1)NC1CCCCC1	inactive
CN(CCO)Cc1csc2ccc(Br)cc12	inactive
CCN1C(=O)c2cccc3c(S(=O)(=O)Nc4ccccc4O)ccc1c23	inactive
COc1ccc(/C=N/OCc2ccccc2C#N)c(OC)c1	inactive
Cn1c(C(=O)NCCN2CCc3ccccc3C2)cc2c(=O)[nH]c3ccccc3c21	13.1 µM (active)
COc1cc(NC(=O)c2cccs2)ccc1NC(=O)c1ccccc1Cl	inactive
O=Cc1c(NCCCN2CCCC2=O)c2ccccc2[nH]c1=O	inactive
COc1ccc(-c2cn[nH]c2-c2ccc(OC)cc2)cc1	inactive
Cn1c(SCC(=O)NC2CCCCC2)nnc1-c1ccc(N)cc1	inactive
O=C(c1cc(COc2cccc(C(F)(F)F)c2)on1)N1CCSCC1	inactive
Cc1cc(C)n(-c2ccc(NC(=O)C3CCCCN3C(=O)c3cccs3)cc2)n1 (stereo not given)	inactive
O=C(c1ccc(Cl)cc1)N1N=C(c2ccccn2)CC1(O)C(F)(F)F (stereo not given)	4.65 µM (active)
CC(C)CC(=O)Nc1nnc(S(=O)(=O)N(C)c2ccc(Cl)cc2)s1	inactive
COc1ccccc1NC(=S)NC(=O)C(C)C	inactive
COc1cccc(NC(=O)CN2CCN(CC(=O)Nc3ccccc3Cl)CC2)c1	inactive
Cc1cc(-c2nnc(SCC(=O)Nc3ccc(S(N)(=O)=O)cc3)n2N)n[nH]1	inactive
CSc1nccc(NC(=O)c2ccc(C(C)(C)C)cc2)n1	inactive
COc1ccccc1C1=CC(=O)C[C@H](c2ccc(F)cc2)C1	inactive
